Experimental data reported in PubChem BioAssay AID1159580 (chemical genetic matrix, 2015).
Among all 5,500 compounds or so, about 2,000 (36%) were called active. About 18% were inconclusive and are not listed. Rule as the data show it: active = normalized growth mostly below about 0.91 (no sharp cut-off); inconclusive = no clear call, values can overlap the other calls; inactive = mostly above about 0.92. The list shows a part of the results.

Assay: chemical genetic growth profiling, strain panel (AID 1159580);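 also: tested at 20 µM; growth read once vehicle control cultures reached saturation at 30 °C; 1 = growth at the plate median or of vehicle wells; lower values mean less growth of the strain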
Conditions: S. cerevisiae deletion strains, growth OD

Measured: normalized growth

COc1ccc2c(c1)c(CC(=O)O)c(C)n2Cc1ccc(Cl)cc1
inactive: locus YAL013W, strain DEP1, stronger effect = lower value 0.994 | locus YAL040C, strain CLN3, stronger effect = lower value 0.96 | locus YCL061C, strain MRC1 (second series), stronger effect = lower value 1 | locus YDR150W, strain NUM1, stronger effect = lower value 1.02 | locus YDR363W, strain ESC2, stronger effect = lower value 0.972 | locus YER002W, strain NOP16, stronger effect = lower value 0.999 | locus YGR078C, strain PAC10, stronger effect = lower value 0.981 | locus YGR229C, strain SMI1, stronger effect = lower value 0.941 | locus YMR307W, strain GAS1, stronger effect = lower value 1 | locus YNL175C, strain NOP13, stronger effect = lower value 0.966 | locus YNL197C, strain WHI3, stronger effect = lower value 0.95 | locus YNL224C, strain SQS1, stronger effect = lower value 0.981 | locus YNL322C, strain KRE1, stronger effect = lower value 0.994 | locus YOR083W, strain WHI5 (second series), stronger effect = lower value 0.953 | locus YPL055C, strain LGE1, stronger effect = lower value 0.996 | locus YPL241C, strain CIN2, stronger effect = lower value 0.994
